Screening data deposited in PubChem BioAssay by National Center for Advancing Translational Sciences (NCATS).
Hits are enriched below; roughly 9.5% of the tested compounds scored in any of these assays.
Pf growth 48h – Primary qHTS for delayed death inhibitors of the malarial parasite plastid, 48 hour incubation | P. falciparum luciferase growth in erythrocytes, 48 h | Potency, µM (doses to about 28.7 µM), for inactives: at the top dose activity change, negative = inhibition, usual class: inhibitors | hit rate 5.9% among 310,000 | AID 504832, 2011; active = well fitted inhibition curve with a large enough effect; inconclusive = small, poorly fitted or top-dose-only effect, or another doubt; inactive = no such curve, though single readings can be large or run the other way; also: % is scaled to controls: 0 for no effect and ±100 for the full control effect
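Growth was read as firefly luciferase luminescence after a 48 h, 37 C, 5% CO2 exposure of compounds to reporter-bearing P. falciparum cultures (0.1% parasitemia, 2% hematocrit final) in Albumax-supplemented RPMI 1640.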
SARS PLP yeast – qHTS of Yeast-based Assay for SARS-CoV PLP; AID 485353, 2010; hit rate 0.19% among 330,000; S. cerevisiae expressing SARS-CoV PLpro, growth rescue; Potency, µM (doses to about 32.9 µM), without a hit: top-dose activity, positive = growth rescue, usual class: activators; also: 0% is about no effect; nearly all actives have a fitted effect of over 55% in size
RE007 growth inh – qHTS Assay for Inhibitors of the HIV-1 protein Vpr; S. pombe RE007 Vpr strain, BacTiter-Glo ATP luminescence, 24 h; Potency, µM (highest dose often 92.2 µM), without a hit: at the highest dose activity change, negative = less growth, actives largely listed as inhibitors; hit rate 0.21% among 360,000; AID 651644, 2012; active = well fitted falling curve with a large enough effect; inconclusive = small, poorly fitted or top-dose-only effect; inactive = no such curve, though single readings can be large or run the other way; also: % is scaled to controls: 0 for no effect and ±100 for the full control effect; nearly all actives have a fitted effect of over 50% in size
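Fission yeast strain RE007, carrying one chromosomally integrated HIV-1 vpr copy, was seeded at OD 0.01 in PMG+AL medium with 23 nL pinned compound. After 24 h at 30 °C and 99% humidity, viability was read by BacTiter-Glo luminescence.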
Pf growth 96h – Primary qHTS for delayed death inhibitors of the malarial parasite plastid, 96 hour incubation | P. falciparum luciferase reporter growth, 96 h | Potency, µM (titrated, usually from 28.7 µM), inactives show top-dose activity change, negative = inhibition, usual class: inhibitors | hit rate 6.9% among 320,000 | AID 504834, 2011; active = well fitted inhibition curve with a large enough effect; inconclusive = small, poorly fitted or top-dose-only effect, or another doubt; inactive = no such curve, though single readings can be large or run the other way; also: % is scaled to controls: 0 for no effect and ±100 for the full control effect
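Parasite growth measured via integrated firefly luciferase reporter in P. falciparum. Infected erythrocytes at 2% hematocrit, 0.05% parasitemia final were treated 96 hours at 37 C under 5% CO2, and luminescence was read.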
NS1 inh – qHTS Assay for Inhibitors of Influenza NS1 Protein Function. AID 2326, 2010. hit rate 0.4% among 270,000. Potency, µM (highest dose often 46.1 µM), for inactives: at the highest dose activity, positive = more growth; also: actives are rising curves; nearly all actives have a fitted effect of over 50% in size
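Compounds were scored for reversing the slow growth caused by influenza A NS1 in S. cerevisiae, measured by optical density at 600 nm. Assay medium contained 2% galactose at pH 6.0; NS1-free yeast of the same strain were the positive control.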
* = called active by the depositor; ? = inconclusive; / = no result shown; [ ] = remark or other dose. Unless noted, calls follow the shape of the full dose curve. Potency is read from the fitted curve at half-maximal effect.

SMILES	Pf growth 48h	SARS PLP yeast	RE007 growth inh	Pf growth 96h	NS1 inh
c1ccc(CN2CCN(c3nc4ccccc4c4ccccc34)CC2)cc1	/	-22%	10%	/	-51%
COc1ccc(N2CCN(CCNC(=O)c3ccc4nc5ccccc5c(=O)n4c3)CC2)cc1	?	1%	-3%	49%	-2%
CS(=O)(=O)c1ccc(Sc2nc3ccccc3s2)c([N+](=O)[O-])c1	13µM*	-18%	11%	?	8%
CCCCCCSc1ccc(-c2nc3ccc(C)cn3c2NCc2ccccc2)cc1OC	5.2µM*	2%	-3%	4.7µM*	/
COc1ccc(C(=O)Nc2ccc(NC(=O)c3cccs3)cc2)cc1Cl	-9%	4%	-19%	?	7%
CCOC(=O)Nc1ccc(Oc2ccccc2)cc1	14%	-12%	12%	?	-30%
CCCN(CCC)CCNC(=O)C1CCN(Cc2nc(-c3ccc(Cl)cc3)oc2C)CC1	4.7µM*	-1%	-29%	?	4%
O=C(CCc1ccccc1)Nc1cc(C(=O)O)cc(C(=O)O)c1	24%	-1%	3%	1.5µM*	4%
Cc1cccc(/C=C/c2onc(C)c2S(=O)(=O)N2CCC(C(=O)N3CCCCC3)CC2)c1	9.3µM*	-2%	6%	?	?
O=C(CN1CCC(NC(=O)c2ccco2)CC1)Nc1ccccc1[N+](=O)[O-]	?	0%	/	?	1%
NCCP(=O)(O)O	/	/	/	/	-11%
COc1ccc(Nc2c3c(nc4ccccc24)CCCC3)cc1OC	-18%	7%	-16%	1%	/
COc1ccc(C(=O)NCN2CCN(c3ccccc3)CC2)cc1OC	-13%	12%	-5%	?	/
Cc1nc2cc(-c3ccc(Cl)cc3)nn2c(NCCN(C)C)c1C	?	0%	-16%	10µM*	1%
N#Cc1cc(C#N)c(N2CCN(c3cccc(Cl)n3)CC2)nc1N	3.7µM*	?	5%	1.7µM*	6%
CC(OC(=O)c1ccccc1C(=O)N(C)Cc1ccccc1)C(=O)NC1(C#N)CCCCC1 (stereo unspecified)	10µM*	1%	?	?	/
Cc1ccc(C(=O)N2N=C(c3ccc(Br)cc3)CC2c2ccccc2O)cc1 (stereo unspecified)	?	1%	1%	10µM*	-8%
COc1cc(/C=N/NC(=S)NC2CC3CC2C2C=CCC32)ccc1O (stereo unspecified)	8.3µM*	-4%	-1%	?	14%
COc1ccc(CNC(=O)c2cc3c(=O)n4ccccc4nc3n(Cc3ccco3)c2=N)cc1	/	/	/	/	0%
Cn1c(NCc2ccccc2)nc2c1c(=O)n(Cc1ccc(Br)cc1)c(=O)n2C	?	-5%	0%	77%	10%
CCn1cc(/C=N/N=C2\CCC3C4CCc5cc(O)ccc5C4CC[C@]23C)c(C)n1 (stereo partly specified)	/	-7%	26%	1.7µM*	1%
Cc1cccc(C)c1NC(=O)C1(C)CN(S(C)(=O)=O)CC(=O)N1Cc1ccco1 (stereo unspecified)	/	/	-2%	/	/
Cc1ccccc1-n1nc(C(=O)c2cccs2)cc(-c2nc3ccccc3[nH]2)c1=N	3.7µM*	4%	4%	?	7%
CCN1C/C(=C/c2cccs2)c2nc3ccccc3c(C(=O)O)c2C1	-15%	-1%	-16%	0%	2%
CO[C@H]1/C=C/O[C@@]2(C)Oc3c(C)c(O)c4c(O)c(c(C=NN5CCN(C)CC5)c(O)c4c3C2=O)NC(=O)/C(C)=C\C=C\[C@H](C)[C@H](O)[C@@H](C)[C@@H](O)[C@@H](C)[C@H](OC(C)=O)[C@@H]1C	1.2µM*	-3%	-15%[18.4 µM]	?	/
Cc1ccccc1NCC(=O)N/N=C/c1c(C)c(C(=O)c2ccc(Cl)cc2)n2ccccc12	13µM*	?	-1%	4.7µM*	25%
NC(=O)c1cccc(C(N)=O)n1	8%	-6%	-10%	8.3µM*	/
